According to PubChem BioAssay AID2014 (Sanford-Burnham Center for Chemical Genomics, 2009):
Where “and” joins values, the source holds several entries; their conditions need not be identical. Identical values can stand only once. Screen size: about 290,000 compounds; about 3,000 (1%) were called active. How the calls were made is not given here. Only a selection was taken, and actives are over-represented in it overall.

Biological target: Polyadenylate-binding protein 1 (Homo sapiens) (UniProt P11940)
Sequence (P11940 whole entry, looked up): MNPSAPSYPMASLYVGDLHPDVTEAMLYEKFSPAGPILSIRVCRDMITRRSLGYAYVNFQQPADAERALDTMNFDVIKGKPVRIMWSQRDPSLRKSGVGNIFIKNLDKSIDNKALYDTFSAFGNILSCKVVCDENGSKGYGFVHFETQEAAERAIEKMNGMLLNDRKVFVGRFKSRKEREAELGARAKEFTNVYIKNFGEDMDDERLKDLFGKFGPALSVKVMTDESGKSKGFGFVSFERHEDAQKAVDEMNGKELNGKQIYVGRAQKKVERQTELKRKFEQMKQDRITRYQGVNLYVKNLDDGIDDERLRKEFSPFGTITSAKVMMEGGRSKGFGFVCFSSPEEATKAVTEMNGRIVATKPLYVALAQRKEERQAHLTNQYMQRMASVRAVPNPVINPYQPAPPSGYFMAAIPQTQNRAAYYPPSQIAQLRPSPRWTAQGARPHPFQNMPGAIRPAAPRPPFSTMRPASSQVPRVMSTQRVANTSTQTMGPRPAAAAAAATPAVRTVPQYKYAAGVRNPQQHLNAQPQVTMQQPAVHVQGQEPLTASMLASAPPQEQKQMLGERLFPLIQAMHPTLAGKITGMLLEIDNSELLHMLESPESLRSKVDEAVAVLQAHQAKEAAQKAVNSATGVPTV
Assay: PABP poly(A) RNA binding inhibitors, primary screen, biochemical, fluorescence polarization, uHTS (AID 2014);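 further: calls also rest on retests at 20 µM and on dose response follow-up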
Settings: stronger effect = higher value

| Compound | inhibition (at 35 µM) | inhibition (confirmation repeats, at 20 µM) [%] |
| --- | --- | --- |
| O=C(CN1C2=NCCN2c2ccccc21)c1cccs1 | 88.7% (active) | 105 |
| COCCNC(=O)C(c1ccc(C)cc1)N(C(=O)CCC(=O)Nc1ccccn1)c1cccc(C)c1 (stereo not given) | -1.8% (inactive) |  |
| COc1ccc(NS(=O)(=O)c2ccc(F)cc2F)cn1 | 70.3% (active) |  |
| CCC(CC)c1nnc(NC(=O)/C=C/c2ccco2)s1 | 10% (inactive) | 1.7 |
| Cc1cc(C)n(CCC(=O)N2CCN(S(=O)(=O)c3ccc(C)c(C)c3)CC2)n1 | -7.6% (inactive) |  |
| COc1ccccc1N1CCN(S(=O)(=O)c2ccc(Cl)cc2)CC1 | -9.7% (inactive) |  |
| CCOc1ccc(-n2c(O)c(/C=N/Nc3nc(C)cc(C)n3)c3ccccc3c2=O)cc1 | 9% (inactive) |  |
| Nc1ccc(S(=O)(=O)NC(=O)c2ccccc2)cc1 | 50.5% (active) | 72.5 |
| O=C(CCCN1C(=O)/C(=C/c2ccco2)SC1=S)Nc1ccccc1 | 17.5% (active) | 52.5 |
| Cc1nc(N2CCOCC2)sc1C(=O)NN | 18.5% (inactive) |  |
| COc1cccc(S(=O)(=O)NCc2ccc(C(=O)NCc3ccccn3)cc2)c1 | 1.8% (inactive) |  |
| CCCCCCn1cc(C(=O)O)c(=O)c2cc(F)c(N3CCCCC3)cc21 | -0.7% (inactive) |  |
| COc1ccc(CCn2c(-c3ccco3)nc3nc4ccccc4nc32)cc1OC | 12.4% (inactive) |  |
| C=CCn1cc(Cl)cc(C(=O)Nc2ccccc2)c1=O | -10% (inactive) |  |
| Cc1ccc(OCC(=O)NC(C)c2ccccc2)c([N+](=O)[O-])n1 (stereo not given) | 51.1% (inactive) | -6.6 |
| O=C(CC(=O)Nc1ccc(Cl)c(Cl)c1)N/N=C/c1ccc(O)cc1 | 51.1% (active) | 59.9 |
| CC1(C(=O)N/N=C/c2cc3c(cc2Br)OCO3)CC1(Br)Br (stereo not given) | -5.1% (inactive) |  |
| Cc1c(C2=CCN(S(=O)(=O)c3ccc(Cl)cc3)CC2)c2ccccc2n1C | 4.5% (active) | 95.9 |
| CCOC(=O)C1(Cc2ccccc2C)CCCN(C(=O)CCc2c(C)noc2C)C1 (stereo not given) | 2.2% (inactive) |  |
| CCOc1cccc(=O)c2c(C)n(CC3CCCO3)c(C)c12 (stereo not given) | 92.6% (active) |  |
| CSc1ccc(/C=N/N2CCN(Cc3ccccc3Cl)CC2)cc1 | 3.3% (inactive) |  |
| Cc1onc(C(=O)Nc2ccc3c(c2)OCO3)c1[N+](=O)[O-] | 1.4% (inactive) |  |
| COc1ccccc1OC(C)C(=O)Nc1ccc(S(=O)(=O)Nc2nccs2)cc1 (stereo not given) | 4.4% (inactive) |  |
| CCOC(=O)/C=c1\s/c(=C\c2ccccc2OC)c(=O)n1CC(=O)N1CCOCC1 | 7.9% (inactive) |  |
| COc1cccc(NC(=O)CSc2nnc(Cc3ccc(OC)c(OC)c3)o2)c1 | 14.4% (inactive) |  |

| Compound | inhibition (at 35 µM) | inhibition (confirmation repeats, at 20 µM) [%] |
| --- | --- | --- |
| O=C(NNS(=O)(=O)c1ccc(Cl)cc1)C1CCN(Cc2ccccc2)CC1 | -4% (inactive) |  |
| CCOC(=O)C(Cc1ccccc1)NC(=O)CCC(=O)c1ccc(OC)cc1 (stereo not given) | -2.7% (inactive) |  |
| Cc1ccc(S(=O)(=O)N2CCC(Oc3ccc(-n4cnnn4)cc3)CC2)cc1 | 6.3% (inactive) |  |
| CCOCc1nnc(NC(=O)CCS(=O)(=O)Cc2ccccc2)s1 | -0.4% (inactive) |  |
| Cc1ccc(CN2CCCOCCS2(=O)=O)cc1 | 5.7% (inactive) |  |
| Cc1c(-c2cccc(Cl)c2)nc2ccccc2c1C(=O)OCC(=O)N(C)C1CCS(=O)(=O)C1 (stereo not given) | 6.7% (inactive) |  |
| Cc1ccc(CNC(=O)Cc2cn(C)c3ccccc23)cc1 | 6.1% (inactive) |  |
| CN1C(=O)/C(=C\c2ccc(-c3ccccc3)o2)SC1=S | 19.8% (inactive) |  |
| CCc1ccccc1NC(=O)c1cc(-c2ccc3c(c2)OCO3)on1 | 3.5% (inactive) |  |
| O=Cc1cn(-c2ccccc2)nc1-c1ccccn1 | -6.6% (inactive) |  |
| COc1ccc(NC(=O)c2cccc3c2C(=O)N(CC2CCCO2)C3)cc1OC (stereo not given) | -2% (inactive) |  |
| Cc1c(-c2ccccc2)cn2c1-c1ccc(C)n1CC2 | 88.3% (active) |  |
| CCOC(=O)c1c(C)[nH]c2c1-c1ccccc1C(=O)C2=O | -3.9% (inactive) |  |
| CCc1nc2cccnc2n1-c1ccc(C(=O)O)cc1 | 73.7% (active) | 87.5 |
| Brc1ccc(CSc2ccc(-c3ccco3)nn2)cc1 | -6.1% (inactive) | 5.9 |
| CC1=NN(C(N)=S)C(=O)C1N=Nc1cc(Cl)ccc1Cl (stereo not given) | 11.1% (inactive) |  |
| CCC1CCCCN1C(=O)CSc1nc2c(c(=O)n1C)SC(C)C2 (stereo not given) | -9% (inactive) |  |
| COc1ccccc1/C=C/C(=O)NC1CC2CCC1C2 (stereo not given) | 13.8% (inactive) |  |
| N#CC1=C(N)Oc2c(ccc3cccnc23)C1c1ccncc1 (stereo not given) | 10.6% (inactive) |  |
| CC[C@H]1CN2CCc3cc(OC)c(OC)cc3[C@@H]2C[C@@H]1C[C@H]1NCCc2cc(OC)c(OC)cc21 | 1.5% (inactive) |  |
| COc1ccc(C(=O)NC(C)c2nccs2)cc1OC1CCN(C(C)C)CC1 (stereo not given) | 1.2% (inactive) |  |
| Cc1cccc(NC(=O)Nc2nnc(-c3ccccc3)o2)c1 | -0.4% (inactive) |  |
| COc1ccc(Cl)cc1NC(=O)c1cccc(N2C(=O)C3CC=CCC3C2=O)c1 (stereo not given) | -3.5% (inactive) |  |
| COc1ccc(CNC(=O)CN(Cc2ccccc2Cl)C(=O)c2csnn2)cc1 | 4.9% (inactive) |  |
| O=C(NCc1ccccn1)c1cc(Br)ccc1Cl | 0.7% (inactive) |  |

| Compound | inhibition (at 35 µM) | inhibition (confirmation repeats, at 20 µM) [%] |
| --- | --- | --- |
| Clc1ccccc1CSc1nnc(-c2ccco2)c(-c2ccco2)n1 | 82.6% (active) | 87.4 |
| CCc1nnc(NC(=O)c2nc3nccc(C)n3n2)s1 | -2.3% (inactive) |  |
| COC(=O)c1sccc1NC(=O)COc1ccc(Cl)cc1 | 81% (active) | 58.4 |
| Cc1ccc(-n2c(C)cc(/C=N/Nc3ccc([N+](=O)[O-])cn3)c2C)c(C)c1 | 10.5% (inactive) |  |
| CC(=O)N1c2ccc(S(=O)(=O)NCCC(=O)N(C)C3CCCCC3)cc2CC1C (stereo not given) | 3.5% (inactive) |  |
| Cn1c2ccccc2c(=O)c2c(=O)n(Cc3ccco3)c(COc3ccccc3)nc21 | 1.9% (active) | 54.5 |
| Cc1cc(C(=O)NCCc2ccc(Cl)cc2)c(C)o1 | 0% (inactive) |  |
| CC(=O)N1CCSc2ccc(S(=O)(=O)N3CCC(C)CC3)cc21 | 0% (inactive) |  |
| COc1ccc(C(=O)C2CCCN(C(=O)c3cc(C)on3)C2)cc1F (stereo not given) | -11.7% (inactive) |  |
| O=C(CSCc1ccccc1)N1CCc2ccccc21 | 2.2% (inactive) |  |
| COc1ccc(CCN(C)C(=O)C2CCCN(Cc3ccc(OC)c(OC)c3)C2)cc1OC (stereo not given) | 11.9% (inactive) and 7% (inactive) |  |
| CCOC(=O)CNC(=O)CSc1nc2cccnc2n1CC | 23.1% (inactive) |  |
| CC(=O)c1cnc(SCCN2C(=O)c3ccccc3C2=O)nc1C | -5.5% (inactive) |  |
| O=C1CCCC2=C1C(c1cccs1)CC(=O)N2c1ccc(F)cc1 (stereo not given) | -1.2% (inactive) |  |
| CC1(C(=O)NCCc2c[nH]c3ccccc23)C=CC2(CCCCC2)N1C(=O)c1ccccc1 (stereo not given) | 4.3% (inactive) |  |
| C[n+]1ccc(C(=O)NCc2ccccc2)cc1 | 64.2% (active) | 92.7 |
| CCOc1ccc(N(C)S(=O)(=O)c2cnc[nH]2)cc1 | -4.6% (inactive) |  |
| Cc1ccc(C)c(C(C)NC(=O)C2CCCO2)c1 (stereo not given) | 102% (active) |  |
| Cc1cccc(C)c1NC(=O)CSc1nc2c([nH]1)c(=O)n(C)c(=O)n2C | 1% (inactive) |  |
| c1ccc(CCC2=NCCn3cccc32)cc1 | 67.5% (active) |  |
| Cc1ccc(SCCSc2ncccn2)cc1 | 8.3% (inactive) |  |
| CN(C(=O)c1c(Cl)cnn1C)C12CC3CC(CC(C3)C1)C2 | 86.8% (active) | 75 |
| O=C(O)C(c1ccccc1)N1C(=O)/C(=C\c2ccc(-c3cccc(Cl)c3)o2)SC1=S (stereo not given) | 76% (active) | 126 |
| CCn1c(=S)sc2c(=O)n(CC(=O)Nc3ccc(OC)cc3)c(C)nc21 | -6.5% (inactive) |  |
| Cc1cc(O)c(C(=O)/C=C/c2c(F)c(F)c(F)c(F)c2F)c(=O)o1 | -2.1% (inactive) |  |

| Compound | inhibition (at 35 µM) | inhibition (confirmation repeats, at 20 µM) [%] |
| --- | --- | --- |
| Nc1ccc(C(=O)NCc2ccccc2)cc1 | 3.4% (inactive) |  |
| S=C(NCCc1ccccc1)N1CCn2cccc2C1c1ccncc1 (stereo not given) | 6.4% (inactive) |  |
| O=C(COc1ccc(Cl)cc1)Nc1ccccc1CO | 4.7% (inactive) |  |
| CN=C1S/C(=C\c2c(OC)cc(OC)cc2OC)C(=O)N1C | 8.5% (inactive) |  |
| O=C1c2ccccc2S(=O)(=O)N1Cc1c(F)cccc1Cl | 5.7% (inactive) |  |
| Cc1cc(/C=N/Nc2ccc([N+](=O)[O-])cn2)c(C)n1-c1cccc(C(=O)O)c1 | 50.3% (active) |  |
| Cc1cc(C)c2c3c(sc2n1)C(c1ccccc1)C(C#N)=C(N)O3 (stereo not given) | 120% (active) | 63.8 |
| O=C1CC(c2ccccc2)C(=O)N1c1cccc(O)c1 (stereo not given) | -5.5% (inactive) |  |
| O=C(OCc1ccc(-c2ccccc2)cc1)c1cccc(O)c1 | 10.5% (inactive) |  |
| O=c1ccc2cc(S(=O)(=O)Nc3ccccc3F)ccc2o1 | -1.5% (inactive) |  |
| O=C(N/C(=C\c1ccc([N+](=O)[O-])cc1)C(=O)N1CCCCC1)c1ccco1 | 4.9% (inactive) |  |
| COc1ccccc1NC(=O)Nc1nnc(Cc2ccc(F)cc2)s1 | -15% (inactive) |  |
| COCc1ccc(CN2CCC(Oc3ccc(C(=O)NCc4ccccn4)cc3)CC2)o1 | -1.3% (inactive) |  |
| COc1ccc(C(=O)NC2=NCCS2)c(OC)c1 | -7.6% (inactive) |  |
| C/C=C(/C)C(=O)OC1Cc2c(ccc3ccc(=O)oc23)OC1(C)C (stereo not given) | 5.5% (inactive) |  |
| CS(=O)(=O)C1=NN2C(=N)/C(=C\c3ccc(OCCOc4ccccc4)cc3)C(=O)N=C2S1 | 16.8% (inactive) |  |
| CC1=C(C(=O)Nc2ccccc2)C(c2ccco2)C(C#N)=C(SCC(N)=O)N1 (stereo not given) | 7.1% (inactive) |  |
| CC(C)(O)C#Cc1ccc(CN2CCC(CO)(CCc3ccccc3)CC2)cc1 | -2.8% (inactive) |  |
| Cc1cccc(Nc2nc(-c3ccccc3)cs2)n1 | 3.3% (inactive) |  |
| O=C(c1c(F)cccc1F)N1CCN(c2ncc(Br)cn2)CC1 | 0.7% (inactive) |  |
| Cc1ccc(-c2nn(-c3ccccc3)cc2/C=C2\SC(=S)N(CCCCCC(=O)O)C2=O)o1 | 35.4% (active) | 54.4 |
| Fc1ccccc1CNC(=S)Nc1ccc(Cl)cc1 | 59.1% (active) | 83 |
